From ChEMBL document CHEMBL3988442, “University of Dundee, Small-Polar-MMV Screening Library” (2021)

Target: T1, Methionyl-tRNA synthetase, putative (Leishmania donovani (strain BPK282A1)) (UniProt E9BF75)
T1 sequence (whole entry): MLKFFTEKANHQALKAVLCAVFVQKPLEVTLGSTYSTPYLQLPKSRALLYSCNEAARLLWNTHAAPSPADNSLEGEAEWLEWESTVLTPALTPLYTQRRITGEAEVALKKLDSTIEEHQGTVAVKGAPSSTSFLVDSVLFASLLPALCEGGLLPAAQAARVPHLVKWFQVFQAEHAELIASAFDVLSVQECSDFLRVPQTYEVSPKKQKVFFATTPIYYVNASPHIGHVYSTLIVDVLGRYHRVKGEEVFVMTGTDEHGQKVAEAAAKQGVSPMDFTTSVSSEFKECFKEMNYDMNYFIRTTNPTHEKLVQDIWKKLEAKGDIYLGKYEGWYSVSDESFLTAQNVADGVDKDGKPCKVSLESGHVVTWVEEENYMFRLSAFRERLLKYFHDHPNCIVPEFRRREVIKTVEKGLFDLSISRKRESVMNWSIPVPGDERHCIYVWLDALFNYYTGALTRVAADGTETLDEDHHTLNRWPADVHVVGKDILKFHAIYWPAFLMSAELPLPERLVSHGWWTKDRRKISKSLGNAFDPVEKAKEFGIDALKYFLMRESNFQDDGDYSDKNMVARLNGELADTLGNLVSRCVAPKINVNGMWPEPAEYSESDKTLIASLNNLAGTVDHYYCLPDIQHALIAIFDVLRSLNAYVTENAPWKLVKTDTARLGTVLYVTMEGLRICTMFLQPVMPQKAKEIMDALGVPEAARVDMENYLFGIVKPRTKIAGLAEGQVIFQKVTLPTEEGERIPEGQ
Experiment: Leishmania donovani Methionine tRNA synthetase (LdMetRS):v7. Dose response assay
Type: functional
Set-up: conc 80 nM, time 150 minutes

CCN(CC)c1ccc2ccc(C(=O)NC3CCCC3)cn12
PXC50 (MAX_EFFECT 33.58778626): < 4 | PXC50 (MAX_EFFECT 39.03508772): < 4

Nc1nc(CSc2ccccn2)nc2sc3c(c12)CCCCC3
PXC50 (MAX_EFFECT 34.13333333): < 4 | PXC50 (MAX_EFFECT 39.15343915): < 4

CS(=O)(=O)Nc1cccc2c(=O)cc(C(=O)NCC3CCCCC3)oc12
PXC50 (MAX_EFFECT 0.797448166): < 4 | PXC50 (MAX_EFFECT 2.111324376): < 4

Cc1ncc(CNc2cnccc2CO)s1
PXC50 (MAX_EFFECT 4.225352113): < 4 | PXC50 (MAX_EFFECT 9.814814815): < 4

COCCNC(=O)c1ccc2ccc(N3CCN(CC4CC4)CC3)n2c1
PXC50 (BOTTOM 5.874206897, HILLSLOPE 1.640597442, MAX_EFFECT 51.96261682, TOP 70.05301325): 4.26 | PXC50 (MAX_EFFECT 46.71201814): < 4

OB1OCc2cc(Cl)ncc21
PXC50 (MAX_EFFECT 7.762557078): < 4 | PXC50 (MAX_EFFECT 14.1509434): < 4

CCNc1nc(-c2ccc(CC)cc2)cc(C(F)(F)F)n1
PXC50 (MAX_EFFECT 8.510638298): < 4 | PXC50 (MAX_EFFECT 9.32642487): < 4

CS(=O)(=O)N1CCN(c2ccc3ccc(C(=O)NCCc4ccccc4)cn23)CC1
PXC50 (BOTTOM 2.353808238, HILLSLOPE 2.745183605, MAX_EFFECT 51.67464115, TOP 50.17202443): 5.02 | PXC50 (BOTTOM 6.057044372, HILLSLOPE 2.135645997, MAX_EFFECT 57.03839122, TOP 56.72145826): 4.82

O=c1cc(NCCCNCc2cc(C(F)(F)F)cs2)[nH]c2ccccc12
PXC50 (BOTTOM -2.424501326, HILLSLOPE 1.220462925, MAX_EFFECT 102.3310023, TOP 102.5192077): 5.71 | PXC50 (BOTTOM -3.989177117, HILLSLOPE 1.235768434, MAX_EFFECT 100.0, TOP 101.1477832): 5.75

Cc1nc(NCc2ccccn2)c2cc(C)sc2n1
PXC50 (MAX_EFFECT 3.015075377): < 4 | PXC50 (MAX_EFFECT 6.633906634): < 4

COCCNc1nc(-n2nc(C)cc2C)nc2sccc12
PXC50 (BOTTOM 2.201340626, HILLSLOPE 2.387703954, MAX_EFFECT 53.50877193, TOP 100.0): 4.03 | PXC50 (MAX_EFFECT 36.45833333): < 4

COC(=O)CN(C)c1nc(-c2cccs2)nc2sc(C)c(C)c12
PXC50 (MAX_EFFECT 23.66412214): < 4 | PXC50 (MAX_EFFECT 24.93702771): < 4

CNC(=O)CNc1nc(CN2CCCCC2)nc2sc3c(c12)CCC3
PXC50 (MAX_EFFECT 7.304785894): < 4 | PXC50 (MAX_EFFECT 12.46819338): < 4

OB1OCc2cc(C(F)(F)F)ncc21
PXC50 (MAX_EFFECT 8.490566038): < 4 | PXC50 (MAX_EFFECT 11.87214612): < 4

CC(C)C[C@H](N)COc1ccccc1-c1ccno1
PXC50 (MAX_EFFECT 9.594882729): < 4 | PXC50 (MAX_EFFECT 10.97308489): < 4

CCC(CO)Nc1nc(CSc2ccccc2)nc2sc3c(c12)CCC3 (stereo not given)
PXC50 (MAX_EFFECT 27.86885246): < 4 | PXC50 (MAX_EFFECT 29.94652406): < 4

Cc1nc(N(C)CC(=O)N2CCCC2)c2c3c(sc2n1)CCCC3
PXC50 (MAX_EFFECT 3.703703704): < 4 | PXC50 (MAX_EFFECT 3.733333333): < 4

CCc1nc(NCCCOC)c2c3c(sc2n1)CCC3
PXC50 (MAX_EFFECT 10.43256997): < 4 | PXC50 (MAX_EFFECT 14.35768262): < 4

Cc1nc(N2CCC(O)CC2)c2c(-c3cccs3)csc2n1
PXC50 (MAX_EFFECT 8.905852417): < 4 | PXC50 (MAX_EFFECT 9.319899244): < 4

N[C@H](COc1cccc(F)c1Oc1ccc(Cl)cc1)C1CCOCC1
PXC50 (MAX_EFFECT 9.316770186): < 4 | PXC50 (MAX_EFFECT 10.44776119): < 4

N[C@H](COc1cccc(F)c1Oc1ccc(Cl)cc1)c1ccccc1
PXC50 (BOTTOM 4.511954534, HILLSLOPE 1.875524354, MAX_EFFECT 67.28778468, TOP 93.68195714): 4.2 | PXC50 (BOTTOM -3.133728258, HILLSLOPE 1.050142996, MAX_EFFECT 53.9445629, TOP 100.0): 4.1

Cc1nn(C)cc1-c1cc(C(F)(F)F)nc(NC2CCN(C)CC2)n1
PXC50 (MAX_EFFECT 9.138381201): < 4 | PXC50 (MAX_EFFECT 9.921671018): < 4

COCCN(Cc1cnn(C)c1)c1nc(C)nc2sccc12
PXC50 (MAX_EFFECT 10.70496084): < 4 | PXC50 (MAX_EFFECT 11.48825065): < 4

CCc1nc(N2CCCC(C(=O)O)C2)c2c3c(sc2n1)CCC3 (stereo not given)
PXC50 (MAX_EFFECT 18.93939394): < 4 | PXC50 (MAX_EFFECT 20.91836735): < 4

Cc1nc(N2CCC(C(N)=O)CC2)c2c3c(sc2n1)CC(C)CC3 (stereo not given)
PXC50 (MAX_EFFECT 5.852417303): < 4 | PXC50 (MAX_EFFECT 9.319899244): < 4

CCCNc1nc(-c2ccc(C)cc2)cc(C(F)(F)F)n1
PXC50 (MAX_EFFECT 6.21761658): < 4 | PXC50 (MAX_EFFECT 10.10638298): < 4

CC(C)NC(=O)c1ccc2ccc(N3CCN(S(C)(=O)=O)CC3)n2c1
PXC50 (BOTTOM 1.200641937, HILLSLOPE 2.342552546, MAX_EFFECT 57.54716981, TOP 55.68048652): 4.88 | PXC50 (BOTTOM 2.289724742, HILLSLOPE 1.802731874, MAX_EFFECT 51.59817352, TOP 52.80479707): 4.95

CCc1nc(NCCO)c2cc(CC)sc2n1
PXC50 (MAX_EFFECT 6.532663317): < 4 | PXC50 (MAX_EFFECT 10.07371007): < 4

COc1ccc2c(c1)COB2O
PXC50 (MAX_EFFECT 5.094339623): < 4 | PXC50 (MAX_EFFECT 9.589041096): < 4

Cc1nc(NC(Cc2ccccc2)C(=O)O)c2c3c(sc2n1)CCCC3 (stereo not given)
PXC50 (MAX_EFFECT 23.07692308): < 4 | PXC50 (MAX_EFFECT 25.24509804): < 4
